# The supplement of paper PMC12282887
# ± gives the standard deviation of the averaged measurements.
# System: E. coli BW25113 marRABp lux reporter
# Assay: promoter activity interaction Z-score (Lux/OD deviation from empty-vector control); higher = stronger promoter induction by the compound
# Method: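 E. coli BW25113 (wild type or ΔmarA/ΔsoxS/Δrob) carrying pTU175 luxCDABE promoter reporters was grown in LB in 384-well plates at 37°C with each of 94 compounds at 4 two-fold concentrations, in biological duplicates. Luminescence and OD600 were read every 30 min for 12 h and integrated as AUC over 8 h (0-8 h WT, 1-9 h mutants). Lux AUC was divided by OD AUC; the interaction score is the residual of a Huber robust fit of each promoter against the empty-vector control, then Z-transformed per promoter.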
Compound,"promoter activity interaction Z-score (13.5 µg/ml, genetic background: wild type)","promoter activity interaction Z-score (13.5 µg/ml, genetic background: ΔmarA)","promoter activity interaction Z-score (13.5 µg/ml, genetic background: Δrob)","promoter activity interaction Z-score (13.5 µg/ml, genetic background: ΔsoxS)","promoter activity interaction Z-score (26.9 µg/ml, genetic background: wild type)","promoter activity interaction Z-score (26.9 µg/ml, genetic background: ΔmarA)","promoter activity interaction Z-score (26.9 µg/ml, genetic background: Δrob)","promoter activity interaction Z-score (26.9 µg/ml, genetic background: ΔsoxS)","promoter activity interaction Z-score (53.9 µg/ml, genetic background: wild type)","promoter activity interaction Z-score (53.9 µg/ml, genetic background: ΔmarA)","promoter activity interaction Z-score (53.9 µg/ml, genetic background: Δrob)","promoter activity interaction Z-score (53.9 µg/ml, genetic background: ΔsoxS)","promoter activity interaction Z-score (107.7 µg/ml, genetic background: wild type)","promoter activity interaction Z-score (107.7 µg/ml, genetic background: ΔmarA)","promoter activity interaction Z-score (107.7 µg/ml, genetic background: Δrob)","promoter activity interaction Z-score (107.7 µg/ml, genetic background: ΔsoxS)","promoter activity interaction Z-score (18.9 µg/ml, genetic background: wild type)","promoter activity interaction Z-score (18.9 µg/ml, genetic background: ΔmarA)","promoter activity interaction Z-score (18.9 µg/ml, genetic background: Δrob)","promoter activity interaction Z-score (18.9 µg/ml, genetic background: ΔsoxS)","promoter activity interaction Z-score (37.8 µg/ml, genetic background: wild type)","promoter activity interaction Z-score (37.8 µg/ml, genetic background: ΔmarA)","promoter activity interaction Z-score (37.8 µg/ml, genetic background: Δrob)","promoter activity interaction Z-score (37.8 µg/ml, genetic background: ΔsoxS)","promoter activity interaction Z-score (75.6 µg/ml, genetic background: wild type)","promoter activity interaction Z-score (75.6 µg/ml, genetic background: ΔmarA)","promoter activity interaction Z-score (75.6 µg/ml, genetic background: Δrob)","promoter activity interaction Z-score (75.6 µg/ml, genetic background: ΔsoxS)","promoter activity interaction Z-score (151.1 µg/ml, genetic background: wild type)","promoter activity interaction Z-score (151.1 µg/ml, genetic background: ΔmarA)","promoter activity interaction Z-score (151.1 µg/ml, genetic background: Δrob)","promoter activity interaction Z-score (151.1 µg/ml, genetic background: ΔsoxS)"
CC(=O)O[C@H]1C[C@@]2(C)[C@@H](C[C@@H](O)[C@H]3[C@@]4(C)CC[C@@H](O)[C@@H](C)[C@@H]4CC[C@@]32C)/C1=C(\CCC=C(C)C)C(=O)O [Fusidic acid],-0.438 ± 0.029,0.0154 ± 0.048,-0.0451 ± 0.073,0.0686 ± 0.1,0.0382 ± 0.39,0.3 ± 0.31,0.0321 ± 0.089,0.122 ± 0.072,0.384 ± 0.077,0.457 ± 0.14,0.307 ± 0.22,0.418 ± 0.13,0.539 ± 0.64,0.236 ± 0.49,0.523 ± 0.97,1.17 ± 0.92,–,–,–,–,–,–,–,–,–,–,–,–,–,–,–,–
O=c1c(O)c(-c2ccc(O)c(O)c2)oc2cc(O)cc(O)c12 [Quercetin],–,–,–,–,–,–,–,–,–,–,–,–,–,–,–,–,0.0379 ± 0.17,-0.192 ± 0.25,-0.164 ± 0.21,0.203 ± 0.51,0.341 ± 0.79,0.116 ± 0.59,0.248 ± 0.078,0.179 ± 0.43,0.82 ± 0.64,0.9 ± 0.12,-0.0348 ± 0.087,0.129 ± 0.45,1.13 ± 0.91,0.91 ± 0.61,0.867 ± 0.51,0.0221 ± 0.045
